# HSV augment – enhancers of HSV replication in host cells, fold increase, host cell viability; actives 0.005% (n = 220,000); maximum fold increase; HSV replication augmentation in cells; AID 1956, 2009; in the data active means maximum fold increase above about 1.5; tested in PC3 cells
# GC-A act – GC-A stimulated cGMP production enhancers – HEK293 GC-A cells, cGMP TR-FRET, EC30 ANP, primary screen. 0% at EC30 ANP, 100% saturating ANP. AID 1671463, 2021. actives 0.14% (n = 370,000). Atrial natriuretic peptide receptor 1 (Homo sapiens), P16066. activation, % at 10 µM; in the data active means activation above about 40%
# Efflux pump inh – inhibitors of Candida efflux pumps in yeast, primary screen, S. cerevisiae, Nile Red, multiplex; S. cerevisiae Candida pump triplex; inhibition, % at 10 µM; actives 0.44% (n = 330,000); AID 485275, 2010;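 active means plate passing quality check with inhibition over a set limit, or well fluorescence over plate mean plus 4 SD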;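 further: Nile Red retained in pooled yeast measured as flow cytometry median fluorescence; 0% = buffer negative control and 100% = Enniatin B positive control; higher means more Nile Red kept so more efflux inhibition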
# A1 inh – caspase 3/7 activation in MEF A1-2A-BIM cells, primary screen, A1 inhibitor project, cell-based, luminescence, HTS; actives 0.066% (n = 330,000); Caspase-Glo 3/7 luminescence, 3 h; percent of clofoctol response, vehicle zero; caspase activation, % (no concentration beside the values); AID 2462, 2010;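 active means over half of replicate activation scores above 10%, or exactly half above 10 with the replicate mean above 10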
# NPR2 activator – human GC-B receptor activators, primary screen, HEK293 GC-B cells, cGMP TR-FRET, EC30 CNP. Atrial natriuretic peptide receptor 2 (Homo sapiens), P20594. 0% at EC30 CNP, 100% saturating CNP. activation, % at 10 µM. actives 0.11% (n = 370,000). AID 1920062, 2024;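 active means activation at 10 µM reaching about 35% in either raw or pattern-adjusted values, limit read from the data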
# H9c2 TAG inh – inhibitors of triacylglycerol accumulation, primary screen, cell-based, uHTS, fluorescence, H9c2 | actives 0.66% (n = 230,000) | AID 651582, 2012 | inhibition, % at 12.5 µM | H9c2 cells, Nile Red lipid (TAG) fluorescence; cells loaded with 200 µM oleic acid;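 active means pattern-corrected inhibition of lipid staining of at least 50% with the nuclear-stain viability signal not falling by more than 50%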;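 further: 0% = DMSO wells and 100% = triacsin C control wells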
# Cmpd fluor yeast – compound fluorescence in yeast efflux pump counter-screen; shares compounds with Efflux pump inh; S. cerevisiae AD/pABC3, flow cytometry; fluorescence ratio to DMSO, % at 10 µM; actives 4% (n = 1,700);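 active means fluorescence ratio to DMSO above its plate's cutoff, the plate mean ratio plus 5 SD, cut at about 210% in these data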;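 further: unstained yeast with no Nile Red so the signal is compound autofluorescence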
# Mdr1 pump inh – inhibitors of Candida albicans Mdr1 efflux, confirmation, flow cytometry, singleplex, Cherry Pick1 set; S. cerevisiae AD/CaMDR1, Nile Red efflux; shares compounds with Efflux pump inh; actives 1% (n = 1,700); AID 588518, 2011; inhibition, % at 10 µM; in the data active means inhibition above about 26%;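 further: 0% = DMSO vehicle and 100% = reference inhibitor; higher means more Nile Red retained so more efflux inhibition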
# CaCdr2 efflux inh – inhibitors of Candida albicans Cdr2 efflux pump, confirmation, S. cerevisiae AD/CaCDR2, flow cytometry, cherry pick 1, singleplex | shares compounds with Efflux pump inh | Nile Red retention | Nile Red retention ratio vs DMSO, % at 10 µM | actives 4% (n = 1,700); in the data active means Nile Red retention ratio vs DMSO above about 190%;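 further: higher ratio means more blocking of Cdr2 efflux of the dye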
# CaCdr1 efflux inh – inhibitors of Candida albicans Cdr1 efflux pump, confirmation, S. cerevisiae AD/CaCDR1, flow cytometry, cherry pick 1, singleplex; shares compounds with Efflux pump inh; AID 588522, 2011; Nile Red efflux; inhibition, % at 10 µM; actives 1% (n = 1,700);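 active means inhibition above the screen-wide mean plus twice its standard deviation, cut at about 32% in these data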
# Starred values were filed as active, the others as inactive; i = inactive; ? = inconclusive; . = no result shown; + = active, no number. Only some compounds are listed: those with a hit (about 1% of all), similar ones and a draw of the others.
SMILES,HSV augment,GC-A act,Efflux pump inh,A1 inh,NPR2 activator,H9c2 TAG inh,Cmpd fluor yeast,Mdr1 pump inh,CaCdr2 efflux inh,CaCdr1 efflux inh
O=C(N/N=C\c1ccc(CNS(=O)(=O)c2ccccc2)o1)C(=O)Nc1ccc(F)cc1,i,5,0,-1,-5,.,.,.,.,.
CCOc1ccc(-n2c(SCc3cccc4ccccc34)nnc2-c2ccc(C)cc2)cc1,.,-3,.,.,-9,.,.,.,.,.
O=C(COc1ccccc1Cl)c1ccc[nH]1,i,1,0.7*,-3,4,-12,96,0,109,0
Cc1cc(C)c(C)c(S(=O)(=O)ON2C(=O)c3ccccc3C2=O)c1C,i,42*,0,1,47*,.,.,.,.,.
Cc1cccc(C(=O)Nc2nnc(SCC(=O)Nc3ccc4c(c3)oc3ccccc34)s2)c1,i,-1,4.2*,-3,3,.,92,0,114,0
COc1ccc(Cl)cc1C(=O)O/N=C(\N)c1ccc(Cl)cc1,i,5,6.5*,0,-7,.,113,0,110,0
CCCCCCCCN1CCS(=O)(=O)N(Cc2ccc(C)cc2)C(C(=O)OC)C1 (centres undefined),.,0,.,.,-3,.,.,.,.,.
Nc1nnc(SCC(=O)NNC(=O)c2ccc(Cl)cc2)s1,.,0,93*,0,11,-14,80,0,93,0
O=C(NC(c1ccc(F)cc1)c1ccc2ccccc2n1)C1CCN(Cc2ccc3ccccc3n2)CC1 (centres undefined),.,-7,.,.,-2,-8,.,.,.,.
Cc1ccc(S(=O)(=O)N2O[C@@H](c3ccccc3)C[C@H]2CON2C(C)(C)CCCC2(C)C)cc1,.,1,.,.,-4,.,.,.,.,.
CC(C)NC(=O)C(=O)NNC(=O)C12CC3CC(CC(C3)C1)C2,i,1,2.1*,-1,2,-18,111,0,116,0
S=c1[nH]nc(-c2cccnc2)n1/N=C/c1ccc(Br)s1,i,-12,8.0*,0,-4,.,83,0,93,0
CCOC(=O)c1cnc(SC)nc1Oc1cccc(NC(=O)c2ccc(Cl)cc2)c1,i,-4,1.5*,0,-3,9,105,0,116,1
Oc1c(C(c2ccccn2)N2CCC(Cc3ccccc3)CC2)cc(Cl)c2cccnc12 (centres undefined),i,2,53*,-1,-2,.,98,0,108,0
NS(=O)(=O)c1ccc(NC(=O)COC(=O)c2cccc(S(=O)(=O)N3CCCC3)c2)cc1,i,2,0,-1,-2,2,.,.,.,.
Cc1c(NC(=O)c2ncn[nH]2)cccc1-c1nc2ccccc2s1,i,-3,6.2*,0,-4,9,101,0,98,0
CCOCc1nnc(NC(=O)COc2ccc3c(c2)OCO3)s1,.,0,1.7*,0,-1,.,107,0,98,0
Cc1ccc(-c2c[n+](CC(=O)Nc3c(C)cccc3C)c3n2CCC3)cc1,i,2,0,-1,8,-8,.,.,.,.
CC(Nc1nc(-c2ccccc2)nc2ccccc12)c1ccccc1 (centres undefined),i,5,1.9*,0,-2,18,100,0,106,0
CN(C)c1ccc(/C=C2\SC(=S)N(Nc3ncc(C(F)(F)F)cc3Cl)C2=O)cc1,?,-1,1.2*,0,-2,-137,+,0,237*,1
COC(=O)[C@]12C[C@H](CC(=O)NCc3ccc(OC)c(OC)c3)C(=O)N(CCc3ccc(OC)c(OC)c3)C1=C[C@H](COCc1ccccc1)O[C@@H]2C,.,3,.,.,5,.,.,.,.,.
O=C(COc1ccccc1)Nc1nnc(COc2ccccc2)s1,.,-1,0,0,0,-4,74,0,89,0
COC(=O)[C@]12C[C@H](CC(=O)NCCCN3CCCC3=O)C(=O)N(Cc3ccc4c(c3)OCO4)C1=C[C@H](C(C)C)O[C@@H]2C1CC1,.,-2,.,.,1,.,.,.,.,.
COc1ccc(NC(=O)C2OC3OC(C)(C)OC3C3OC(C)(C)OC23)cc1 (centres undefined),i,3,1.5*,1,0,.,101,0,120,0
COc1ccc(-n2c(SCC(=O)Nc3ccc4c(c3)OCCO4)nnc2-c2ccccc2)cc1,.,-5,.,.,-13,.,.,.,.,.
SMILES,HSV augment,GC-A act,Efflux pump inh,A1 inh,NPR2 activator,H9c2 TAG inh,Cmpd fluor yeast,Mdr1 pump inh,CaCdr2 efflux inh,CaCdr1 efflux inh
NC(c1csc(NC(=O)Nc2ccccc2Cl)n1)C1CCCCC1 (centres undefined),.,-1,.,.,1,24,.,.,.,.
COc1ccc(CCCc2nnc(SCC(=O)Nc3cccc(C)c3)o2)cc1,i,-5,0,0,-10,.,.,.,.,.
COc1ccc(C2C(C(=O)Nc3c(C)cccc3C)CCC(=O)N2c2ccc(OC)cc2)cc1 (centres undefined),.,2,.,.,0,.,.,.,.,.
O=C(c1ccc(Cl)nc1)c1cccs1,i,.,0,-1,.,.,.,.,.,.
Cc1ccc(-n2c(SCC(=O)Nc3ccc(OCc4ccccc4)cc3)nnc2-c2ccco2)cc1,.,-1,.,.,0,.,.,.,.,.
CCOc1ccc2nc(NCCNC(=O)Nc3ccccc3)c(C#N)cc2c1,i,6,0,0,3,22,.,.,.,.
Cc1cc(-c2n[nH]c(=S)n2N=Cc2cc(Br)ccc2F)n[nH]1,.,2,.,.,-2,.,.,.,.,.
O=[N+]([O-])c1ccc(OC[C@@H](O)CN2CCC(C(O)(c3ccccc3)c3ccccc3)CC2)c(Cl)c1,.,-14,.,.,-10,.,.,.,.,.
Cc1ccc(CC(NC(=O)c2ccccc2)C(=O)NC(C)C(=O)O)cc1 (centres undefined),i,-2,1.5*,0,6,.,98,-1,91,0
COc1ccccc1C(=O)Nc1cc(C)c(OCC(=O)N2CCOCC2)c(C)c1,.,-3,0,-1,1,-1,.,.,.,.
Cc1cc(C)c2nc(-n3nc(C)cc3N)cc(C)c2c1,i,-3,2.0*,0,-6,.,90,0,95,0
Cc1ccc2nc(NC(=O)CSc3nc4ccccc4o3)sc2c1,i,2,0.6*,-1,-1,.,154,1,127,0

# Source: PubChem BioAssay
